Measured values: PubChem BioAssay AID1159580 (chemical genetic matrix, 2015)
The whole screen tested about 5,500 compounds, of which about 2,000 (36%) were called active. About 18% were inconclusive and are not listed. Rule as the data show it: active = normalized growth mostly below about 0.91 (no sharp cut-off); inconclusive = no clear call, values can overlap the other calls; inactive = mostly above about 0.92. Some of the results follow.

Assay: chemical genetic growth profiling, strain panel (AID 1159580);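 also: tested at 20 µM; growth read once vehicle control cultures reached saturation at 30 °C; 1 = growth at the plate median or of vehicle wells; lower values mean less growth of the strain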
Conditions: S. cerevisiae deletion strains, growth OD

Measured: normalized growth

Cc1cn([C@H]2C=C[C@@H](CO)O2)c(=O)[nH]c1=O
inactive: locus YAL040C, strain CLN3, stronger effect = lower value 0.999 | locus YCL061C, strain MRC1 (second series), stronger effect = lower value 1.01 | locus YDR363W, strain ESC2, stronger effect = lower value 0.976 | locus YER002W, strain NOP16, stronger effect = lower value 1 | locus YGR078C, strain PAC10, stronger effect = lower value 1.02 | locus YMR263W, strain SAP30, stronger effect = lower value 0.998 | locus YMR307W, strain GAS1, stronger effect = lower value 0.994 | locus YNL175C, strain NOP13, stronger effect = lower value 0.993 | locus YNL197C, strain WHI3, stronger effect = lower value 0.995 | locus YNL224C, strain SQS1, stronger effect = lower value 1 | locus YNL322C, strain KRE1, stronger effect = lower value 0.994 | locus YOR083W, strain WHI5 (second series), stronger effect = lower value 1.06 | locus YPL055C, strain LGE1, stronger effect = lower value 0.974 | locus YPL241C, strain CIN2, stronger effect = lower value 1
